In PubChem BioAssay (Tox21):
Results filed as inconclusive are left out. Calls of active or inactive are those of the source. Unless noted, calls follow the shape of the dose curve; as a rule, active = well fitted curve in the direction sought with a large enough effect in the repeat runs; inconclusive = weak or mixed curves; inactive = no such curve, though single readings can be large; an effect the other way counts as inactive or inconclusive.

Columns and labels:
[1] = qHTS assay to identify small molecule agonists of the peroxisome proliferator-activated receptor delta (PPARd) signaling pathway - cell viability counter screen (AID 743211); also: nearly all actives have a fitted effect of over 55% in size
How it was run: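 PPARd-bla HEK293H cells (3000/well) were pre-incubated 5 h at 37 C, then exposed to compound for 17 h at 37 C. After 2 h with LiveBLAzer substrate, CellTiter-Glo was added to the same wells; luminescence read after 30 min at room temperature.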

[2] = target: Peroxisome proliferator-activated receptor delta (Homo sapiens) (UniProt Q03181); assay: qHTS assay to identify small molecule agonists of the peroxisome proliferator-activated receptor delta (PPARd) signaling pathway (AID 743212; calls by dose curve; also: potency is read from the fitted curve at half-maximal effect)
Sequence of Peroxisome proliferator-activated receptor delta (Homo sapiens) (Q03181 whole entry, looked up): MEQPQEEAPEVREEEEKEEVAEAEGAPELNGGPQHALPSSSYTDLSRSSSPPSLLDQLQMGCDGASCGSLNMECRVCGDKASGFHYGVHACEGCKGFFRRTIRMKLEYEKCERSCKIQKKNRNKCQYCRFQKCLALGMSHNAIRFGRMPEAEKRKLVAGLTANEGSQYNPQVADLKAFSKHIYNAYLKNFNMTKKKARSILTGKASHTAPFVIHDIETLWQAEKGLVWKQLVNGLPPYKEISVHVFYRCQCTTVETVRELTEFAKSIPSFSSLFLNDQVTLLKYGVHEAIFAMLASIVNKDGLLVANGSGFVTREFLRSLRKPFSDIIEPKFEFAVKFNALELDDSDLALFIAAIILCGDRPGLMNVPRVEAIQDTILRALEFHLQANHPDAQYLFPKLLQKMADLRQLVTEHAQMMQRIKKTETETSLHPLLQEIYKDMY
How it was run: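 GeneBLAzer PPARd UAS-bla HEK293H cells (beta-lactamase reporter under UAS control), plated and rested 5 h at 37 C, then exposed to compounds in DMSO at 37 C; LiveBLAzer B/G FRET substrate added, 2 h room temperature, fluorescence read.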

[3] = qHTS assay to identify small molecule antagonists of the peroxisome proliferator-activated receptor delta (PPARd) signaling pathway - cell viability counter screen (AID 743213); also: nearly all actives have a fitted effect of over 50% in size
How it was run: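 Agonist-stimulated (L165041, 300 nM final) HEK293H PPARd UAS-bla cells are exposed to compounds for 17 h at 37 C, and ATP-based luminescence (CellTiter-Glo) from the same wells reports cytotoxicity.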

[4] = target: Peroxisome proliferator-activated receptor delta (Homo sapiens) (UniProt Q03181); assay: qHTS assay to identify small molecule antagonists of the peroxisome proliferator-activated receptor delta (PPARd) signaling pathway (AID 743215; active = well fitted inhibition curve with a large enough effect in the signal ratio in the repeat runs, not every such curve was filed as active; the % refers to the signal ratio; also: series mostly up to about 62 µM)
How it was run: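 PPARd-bla HEK293H cells (UAS-bla reporter) preincubated 5 h, then given compound plus 300 nM final L165041 agonist for 17 h at 37 C. Beta-lactamase activity read by LiveBLAzer B/G FRET substrate fluorescence after 2 h at room temperature.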

[5] = target: Bile acid receptor (Homo sapiens) (UniProt Q96RI1); assay: qHTS assay to identify small molecule antagonists of the farnesoid-X-receptor (FXR) signaling pathway (AID 743217; active = well fitted inhibition curve with a large enough effect in the signal ratio in the repeat runs, not every such curve was filed as active; the % refers to the signal ratio)
Sequence of Bile acid receptor (Homo sapiens) (Q96RI1 whole entry, looked up): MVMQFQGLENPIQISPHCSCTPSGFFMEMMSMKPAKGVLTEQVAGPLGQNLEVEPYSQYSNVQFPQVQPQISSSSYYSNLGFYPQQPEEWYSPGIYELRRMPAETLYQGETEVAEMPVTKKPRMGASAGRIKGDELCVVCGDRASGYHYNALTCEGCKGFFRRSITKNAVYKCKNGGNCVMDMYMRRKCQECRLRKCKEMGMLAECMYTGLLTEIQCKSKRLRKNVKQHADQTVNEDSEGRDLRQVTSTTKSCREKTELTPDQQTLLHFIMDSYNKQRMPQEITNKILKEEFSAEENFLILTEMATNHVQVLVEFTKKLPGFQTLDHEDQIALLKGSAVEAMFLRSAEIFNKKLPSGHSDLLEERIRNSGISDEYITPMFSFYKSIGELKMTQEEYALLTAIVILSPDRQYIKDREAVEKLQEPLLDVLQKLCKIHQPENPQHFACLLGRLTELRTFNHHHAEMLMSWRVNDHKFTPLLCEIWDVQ
How it was run: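 FXR-UAS-bla HEK 293T cells (beta-lactamase reporter) given compound plus chenodeoxycholic acid (50 uM final), 16 h at 37C. LiveBLAzer B/G FRET substrate added for 2 h at room temperature; fluorescence read.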

[6] = qHTS assay to identify small molecule agonists of the farnesoid-X-receptor (FXR) signaling pathway - cell viability counter screen (AID 743218); also: nearly all actives have a fitted effect of over 45% in size
How it was run: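 FXR-UAS-bla HEK 293T cells exposed to compounds for 16 h at 37C. Cytotoxicity read in the same wells by CellTiter-Glo luminescence after 30 min at room temperature, following the beta-lactamase FRET read.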

[7] = target: Bile acid receptor (Homo sapiens) (UniProt Q96RI1); assay: qHTS assay to identify small molecule agonists of the farnesoid-X-receptor (FXR) signaling pathway (AID 743220; active = well fitted activation curve with a large enough effect in the signal ratio in the repeat runs, not every such curve was filed as active; the % refers to the signal ratio)
How it was run: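 Beta-lactamase reporter under UAS control in GeneBLAzer FXR HEK 293T cells (5000/well) measured with LiveBLAzer FRET substrate after 2 h at room temperature. Compound exposure lasted 16 h at 37C.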

[8] = qHTS assay to identify small molecule antagonists of the farnesoid-X-receptor (FXR) signaling pathway - cell viability counter screen (AID 743221; active = well fitted cell-killing curve with a large enough effect in the repeat runs, not every such curve was filed as active; also: nearly all actives have a fitted effect of over 50% in size)
How it was run: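 GeneBLAzer FXR-UAS-bla HEK 293T cells, compound plus chenodeoxycholic acid (50 uM final), 16 h at 37 C. CellTiter-Glo added to the same wells after the beta-lactamase read; luminescence read after 30 min at room temperature as viability.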

[9] = target: Vitamin D3 receptor (Homo sapiens) (UniProt P11473); assay: qHTS assay to identify small molecule antagonists of the vitamin D receptor (VDR) signaling pathway (AID 743223; active = well fitted inhibition curve with a large enough effect in the signal ratio in the repeat runs, not every such curve was filed as active; the % refers to the signal ratio)
Sequence of Vitamin D3 receptor (Homo sapiens) (P11473 whole entry, looked up): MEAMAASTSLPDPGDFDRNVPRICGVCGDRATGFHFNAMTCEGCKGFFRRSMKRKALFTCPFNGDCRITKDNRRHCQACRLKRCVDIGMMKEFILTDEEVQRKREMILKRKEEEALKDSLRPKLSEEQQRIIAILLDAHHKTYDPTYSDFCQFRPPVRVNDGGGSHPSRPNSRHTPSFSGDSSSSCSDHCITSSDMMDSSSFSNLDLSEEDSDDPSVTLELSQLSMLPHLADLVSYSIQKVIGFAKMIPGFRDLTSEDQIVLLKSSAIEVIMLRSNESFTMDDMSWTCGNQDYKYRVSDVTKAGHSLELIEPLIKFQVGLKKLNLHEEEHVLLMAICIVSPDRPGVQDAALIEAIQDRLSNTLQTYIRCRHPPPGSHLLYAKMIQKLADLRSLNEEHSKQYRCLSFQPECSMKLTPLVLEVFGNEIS
How it was run: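 VDR-bla cells were treated with compound plus 3 nM final 1alpha,25-dihydroxyvitamin D3 for 16 h at 37C. Beta-lactamase reporter read by B/G FRET substrate fluorescence after 2 h at room temperature. qHTS format.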

[10] = target: Vitamin D3 receptor (Homo sapiens) (UniProt P11473); assay: qHTS assay to identify small molecule agonists of the vitamin D receptor (VDR) signaling pathway (AID 743222; calls by dose curve)
How it was run: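 VDR-bla cells plated 4 h at 37 C, then exposed to compounds for 16 h at 37 C. Beta-lactamase reporter activity measured by fluorescence after 2 h room-temperature loading with LiveBLAzer B/G FRET substrate.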

Measured: Potency

c1ccc(-c2ccc(-c3ccccc3)cc2)cc1
not listed: [10]
inactive: all other assays above

CC(C)(C)N
not listed: [5] | [7] | [9]
inactive: all other assays above

CCC(=O)O[C@]1(C(=O)COC)[C@@H](C)C[C@H]2[C@@H]3CCC4=CC(=O)C=C[C@]4(C)C3(F)[C@@H](O)C[C@@]21C (some centres not stated)
inactive: all assays above

C[C@H]1C[C@H]2[C@@H]3CCC4=CC(=O)C=C[C@]4(C)[C@@]3(F)[C@@H](O)C[C@]2(C)[C@@]1(O)C(=O)COP(=O)(O)O
not listed: [5] | [7] | [9]
inactive: all other assays above

CC(C)=CCC/C(C)=C/C=N/O
inactive: all assays above

SCCOCCOCCS
not listed: [5] | [7] | [9]
inactive: all other assays above

O=C(O)CCc1nc2ccccc2[nH]1
inactive: [1] | [2] | [3] | [4] | [6] | [8]

CCCCCCCCS
inactive: all assays above

O=[N+]([O-])c1ccccc1CCO
not listed: [5] | [7] | [9]
inactive: all other assays above

CC1=C(C)C(=O)C(C(CCCCCC(=O)O)c2ccccc2)=C(C)C1=O (configuration not stated)
active: [2] 29.8 µM
not listed: [9]
inactive: all other assays above

CCOc1ccc(NC(C)=O)cc1N
not listed: [5] | [7]
inactive: all other assays above

O=C1C=CCCC1
not listed: [4] | [9] | [10]
inactive: all other assays above

C[C@@H](O)[C@H]1C(=O)N2C(C(=O)O)=C(S[C@@H]3CN[C@H](CNS(N)(=O)=O)C3)[C@H](C)[C@H]12
inactive: [1] | [2] | [3] | [5] | [7] | [8]

O=c1[nH][nH]c2ccccc12
not listed: [4]
inactive: all other assays above

CC(C)Cc1nccs1
not listed: [4]
inactive: all other assays above

O=C(OCCOCCOCCOC(=O)c1ccccc1)c1ccccc1
not listed: [4] | [9]
inactive: all other assays above

COc1ccc(/C(C)=C/C(=O)O)c(OC)c1
not listed: [5] | [7]
inactive: all other assays above

C=CC(O)CCCCC (configuration not stated)
not listed: [4] | [9]
inactive: all other assays above

CC(C)=CCCC(C)C=O (configuration not stated)
not listed: [4]
inactive: all other assays above

CCOCCn1c(N2CCCN(C)CC2)nc2ccccc21
inactive: [1] | [2] | [3] | [4] | [10] | [9]

Cc1ccc2ccccc2c1[N+](=O)[O-]
not listed: [5] | [7]
inactive: all other assays above

CCOC(OCC)OCC
not listed: [4]
inactive: all other assays above

N#CCCCC(C#N)CCC#N (configuration not stated)
inactive: [1] | [2] | [3] | [6] | [8]

CCCCCO
not listed: [4]
inactive: all other assays above

Clc1cccc(C(c2ccc3nc[nH]c3c2)n2ccnc2)c1 (configuration not stated)
not listed: [4]
inactive: all other assays above

CC(C)NC(=O)c1ccccc1N
not listed: [4] | [9]
inactive: all other assays above

CCOc1ccc2c(c1)C(C)CC(C)(C)N2 (configuration not stated)
not listed: [4]
inactive: all other assays above
